Assay outcomes from PubChem BioAssay.
EPAC1 antag – antagonists of human EPAC1 | EPAC1 GEF assay, Rap1b-BODIPY-GDP exchange fluorescence | AID 720709 | hit rate 0.14% among 360,000 | Potency, µM (highest dose often 115 µM), for inactives: top-dose activity change, negative = inhibition, most hits filed as inhibitors | O95398;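 further: plate controls were vehicle for no effect and positive control for full effect; nearly all actives have a fitted effect of over 50% in size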
ERG Ets-DNA blk – blocks human ERG Ets domain binding to DNA; P11308; fluorescence polarization, His-ERG Ets domain / labelled DNA; Potency, µM (doses to about 76.9 µM), without a hit: at the top dose FP activity, negative = inhibition, usual class: inhibitors; hit rate 0.028% among 370,000; active means well fitted inhibition curve with a large enough effect in the polarisation, with a control signal flat; inconclusive means small, poorly fitted or top-dose-only effect, or effect the other way, or a change in a side signal; inactive means no such curve, though single readings can be large or run the other way; the % refers to the polarisation;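 further: polarization taken with two DNA probes labelled with fluorescein and Texas red; % of control where 0% means no effect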
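His-tagged ERG Ets domain (1 uM in the protein solution; 300mM KCl, 50mM Tris-HCl, 1mM EDTA, 1mM DTT, pH 7.5) received compound, then a probe mix of 5 nM fluorescein-DNA and 100nM Texas-615-DNA. Fluorescence polarization was read for both dyes.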
EPAC2 antagonist – EPAC2 (human) antagonism; Q8WZA2; AID 720708; EPAC2 GEF exchange of Rap1B-BODIPY-GDP, fluorescence; Potency, µM (highest dose often 114 µM), without a hit: top-dose activity, negative = inhibition, hits mostly inhibitors; hit rate 0.18% among 360,000; further: on the % scale 0 is the no-effect control and ±100 the full control effect; nearly all actives have a fitted effect of over 45% in size
EPAC2 ag – EPAC2 (human) agonism | Q8WZA2 | EPAC2 activation, biochemical qHTS; response scale: 100% = 6.5 mM cAMP response | Potency, µM (doses to about 154 µM), without a hit: at the top dose activation, actives largely listed as activators | hit rate 0.079% among 360,000 | AID 720711; further: nearly all actives have a fitted effect of over 50% in size
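Each well held 100 nM EPAC2, 250 nM RAP1B-BODIPY-GDP and 50 uM GDP. Fluorescence, read at 5-min intervals to 30 min, was referenced to a 6.5 mM cAMP positive control.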
EPAC1 ag – agonists of human EPAC1; O95398; EPAC1 agonist qHTS, biochemical assay; response scale: 100% = response to 6.5 mM cAMP; Potency, µM (top dose mostly 154 µM), inactives show at the top dose activation, most hits filed as activators; hit rate 0.073% among 360,000; AID 720707; further: nearly all actives have a fitted effect of over 60% in size
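Read-out is the fluorescence drop as BODIPY-GDP leaves Rap1B (480 nm excitation, 540 nm emission), recorded every 5 minutes over 30 minutes. Reactions held 100 nM EPAC1, 250 nM Rap1B–BODIPY-GDP and 50 uM GDP, with 6.5 mM cAMP setting full activation.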
RGS4 inh – blocks human RGS4-accelerated GTP hydrolysis; P49798; Transcreener GDP fluorescence polarization, RGS4-accelerated GTP hydrolysis; Potency, µM (top dose mostly 114 µM), for inactives: at the top dose activity change, negative = inhibition, most hits filed as inhibitors; hit rate 0.039% among 390,000; AID 504845; further: on the % scale 0 is the no-effect control and ±100 the full control effect; nearly all actives have a fitted effect of over 75% in size
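MLSMR compounds (23 nl, pin-transferred) preincubated 10 min at room temperature with a 500nM (2x) first reagent, then RGS4 at 900nM (2x) plus Transcreener GDP mix added; fluorescence polarization (620/688 nm) read before and after 90 min at 30 °C.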
The depositor's hits bear a star; i = inactive; ? = inconclusive; . = no result shown; [ ] = remark or other dose. Only some compounds are listed: those with a hit (about 0.4% of all), similar ones and a draw of the others. Unless noted, the call rests on the fitted dose curve; in most records, active means well fitted curve in the direction sought with a large enough effect; inconclusive means small, poorly fitted or top-dose-only effect, or another doubt; inactive means no such curve, though single readings can be large; an effect the other way counts as inactive or inconclusive. Potency means the concentration at half of the fitted maximal effect.

SMILES	EPAC1 antag	ERG Ets-DNA blk	EPAC2 antagonist	EPAC2 ag	EPAC1 ag	RGS4 inh
CCCC1(C)C(C#N)(C#N)C1(C#N)C#N	.	.	.	.	.	9.47µM*
COC(=O)c1[nH]c2cc(C)ccc2c1NC(=O)CN1CCCc2ccccc21	4.8%	-7.5%	0.0%	7.94µM*	-10.6%	-30.3%
S=c1[nH]nc(-c2cc(-c3ccccc3)n[nH]2)n1/N=C/c1cccc(Cl)c1	50.1µM*	7.5%	-20.6%	3.4%	89.1µM*	?
Cc1ccc(CNC(=O)Cn2ccn(-c3ccc(F)c(F)c3)c(=O)c2=O)cc1	.	3.6%	.	.	.	-1.4%
O=C(NC1CCCCC1)c1ccc(CSc2nc3cccnc3n2Cc2cccc(F)c2)cc1	.	-0.2%	.	.	.	-9.7%
CN1CCc2[nH]c3ccc(Cl)cc3c2C1	.	.	.	.	.	-4.3%
O=C(Nc1ccc(S(=O)(=O)Nc2nccs2)cc1)c1cc(-c2ccccn2)nc2ccccc12	70.8µM*	-1.2%	-11.8%	2.0%	16.7%	-10.2%
Cc1nn(CCc2nn[nH]n2)c2nc(C(F)(F)F)cc(C(F)(F)F)c12	-11.6%	-1.4%	-3.2%	-22.3%	18.1%	7.0%
CC[C@@]1(c2ccccc2OC)ON(c2ccccc2C(F)(F)F)C1=O	-21.8%	0.3%	14.1µM*	1.2%	-7.8%	-5.9%
Oc1ccccc1-c1nc(NCc2ccccc2)c2ccccc2n1	?	-7.1%	89.1µM*	0.3%	-29.8%	0.4%[56.9 µM]
O=C1/C(=C/c2cccc(F)c2)SC(=S)N1NS(=O)(=O)c1ccccc1	39.8µM*	20.1%	17.8µM*	-4.8%	-13.4%	?
COc1ccccc1CNS(=O)(=O)c1cnc(N)nc1	.	6.3%	.	.	.	7.3%
Cn1c(SCC(=O)Nc2cccc(C(=O)O)c2)nnc1-c1cc2cc(Br)ccc2o1	35.5µM*	9.3%	-8.2%	3.4%	63.1µM*	-9.6%
COc1ccc(-c2c(-c3cc(OC)cc(OC)c3)n(C)c3ccc(Br)cc23)cc1	5.9%	-4.0%	7.3%	8.3%	-0.9%	11.8%
CCCC(=O)Nc1ncnc2c1ncn2[C@@H]1O[C@@H]2COP(=O)(O)O[C@H]2[C@H]1OC(=O)CCC	7.8%	-10.4%	8.2%	11.2%	-29.0%	-31.9%
COc1cccc(C2=NN(C(=O)c3ccco3)C(c3ccco3)C2)c1 (stereo not given)	7.0%	-3.2%	14.1µM*	6.3%	13.4%	?
O=C(Nc1cc(OC(=O)C(F)(F)F)c2nonc2c1OC(=O)C(F)(F)F)C(F)(F)F	.	.	.	.	.	14.8%
CCc1noc(C)c1C(=O)Nc1nc2c(C)cc(C)cc2s1	-24.6%	2.2%	-14.4%	24.1%	89.1µM*	-5.5%
O=C(O)COc1ccc2nsnc2c1Cl	2.9%	-0.3%	-7.3%	7.1%	3.4%	13.8%
Cc1cccc(C)c1NC(=O)CN1C(=O)S/C(=C\c2cccn2-c2cccc(C(=O)O)c2)C1=O	?	17.6%	?	19.2%	?	?
CC(C)CC(=O)NCC1(N(C)C)CCCCC1	.	-3.4%	.	.	.	12.9%
CC(C)CC(=NNC(=O)c1ccncc1)c1cc(Cl)ccc1O	-1.2%	-5.7%	1.8%	?	100µM*	24.9%
CC1(C(=O)NS(=O)(=O)c2ccc(F)cc2F)CCN1C(=O)C1(c2ccc(Cl)cc2)CCC1 (stereo not given)	?	.	35.5µM*	-1.0%	-16.9%	.
COc1ccc(-n2nnc(-c3nc(-c4cccs4)no3)c2N)cc1OC	.	9.5%	.	.	.	-5.5%
Cc1cc(C(=O)c2cccs2)c(N)s1	0.7%	.	-1.4%	-1.2%	2.5%	?
CCC(CC)NC(=O)COC(=O)c1cc(SC)ccc1Cl	7.1%	12.6µM*	-2.1%	23.0%	3.0%	-27.2%
Oc1ccc2ccccc2c1N=Nc1ccccc1F	0.7%	-3.4%	-6.7%	5.0%	6.5%	-0.3%
